Measured values as given in PubChem BioAssay.
Results with a measured potency or affinity are listed apart. Activity calls are given as the source filed them. The limit is not given here; nearly all actives have IC50 up to about 0.98 µM.

target: Calcium-dependent protein kinase 1 (Plasmodium falciparum (isolate 3D7)) (UniProt P62344); assay: PfCDPK1 kinase inhibitors, biochemical, TCAMS library (AID 1159585); conditions: recombinant PfCDPK1, Kinase-Glo ATP depletion luminescence;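 also: inhibitors leave more ATP so luminescence rises with inhibition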
Sequence (P62344 whole entry, looked up): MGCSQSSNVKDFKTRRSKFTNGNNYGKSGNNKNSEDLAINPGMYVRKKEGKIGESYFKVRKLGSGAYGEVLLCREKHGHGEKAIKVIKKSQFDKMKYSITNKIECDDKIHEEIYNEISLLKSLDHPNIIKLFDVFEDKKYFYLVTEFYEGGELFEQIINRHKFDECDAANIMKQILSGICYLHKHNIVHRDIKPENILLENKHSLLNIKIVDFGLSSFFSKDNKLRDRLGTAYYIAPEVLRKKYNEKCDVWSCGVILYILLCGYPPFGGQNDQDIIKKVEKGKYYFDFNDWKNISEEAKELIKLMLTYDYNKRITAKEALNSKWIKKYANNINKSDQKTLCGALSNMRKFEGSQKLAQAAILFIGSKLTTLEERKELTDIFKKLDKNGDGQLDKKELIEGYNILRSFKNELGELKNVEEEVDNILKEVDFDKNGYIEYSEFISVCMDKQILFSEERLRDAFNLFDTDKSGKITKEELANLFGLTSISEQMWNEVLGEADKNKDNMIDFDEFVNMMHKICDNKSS

outcome, inactive:
O=C(Nc1ccc2nccc(N3CCN4CCC[C@H]4C3)c2c1)c1ccc(Cl)c(Cl)c1, NC(=O)c1cccc(C(=O)Nc2cccc(-c3ccc(-c4nc5ccccc5[nH]4)s3)c2)c1, COc1ccc(CCNCCCCCCNCCc2ccc(-c3ccccc3)cc2)cc1OC, CC(ON1C(N)=NC(N)=NC1(C)C)c1ccccc1 (stereo unspecified), CC(C)CCN1CCC(Oc2cccc(NC(=O)c3ccc(C(F)(F)F)cc3)c2)CC1, CCc1cn2c3c(cc(C(=O)N[C@@H](Cc4ccccc4)[C@H](O)CNC4CC4)cc13)N(CC)S(=O)(=O)CC2, Cc1cccc2[nH]c(-c3ccc(-c4cccc(NC(=O)C(C)CN(C)C)c4)s3)nc12 (stereo unspecified), CCn1c(C(C)C)cc2c3c(N)nc(N)nc3ccc21, COc1ccc(NC(=O)Nc2cccc(-c3ccc(-c4nc5c(C)cccc5[nH]4)s3)c2)cc1, C=C(C)C1CC=C(CN2CCC(N3CCc4cc(NC(=O)c5cc(C)on5)ccc43)C2)CC1 (stereo unspecified), O=C(Nc1ccccc1Cl)c1cc2ccccc2cc1O, CCCCN1CCN(Cc2cccc(NC(=O)c3ccc(Cl)c(Cl)c3)c2)CC1, c1cn(-c2ccc(CNc3nccc(Nc4ccc(OCCN5CCOCC5)cc4)n3)cc2)cn1, CCN(Cc1ccccc1)C1CCN(Cc2cc(Br)ccc2O)CC1, O=C(Nc1ccc(OC2CCN(Cc3ccc(F)cc3)CC2)c(Cl)c1)c1ccccc1, COc1ccccc1NC(=O)NC1CCN(CCCCCNC(=O)/C=C/c2ccc(Cl)c(Cl)c2)CC1
